Sampled rows, rich in hits. Any-hit rate of the full collection: about 5%.
SENP8 block-1: blocks human SENP8 cleavage of Nedd8 substrate | inhibition, % at 20 µM | recombinant SENP8, Nedd8 substrate fluorescence | hit rate 0.64% among 360,000; in the data active means inhibition mostly above about 40%, no sharp cut-off; inactive means mostly below about 27%
Target sequence (Q96LD8 whole entry, looked up): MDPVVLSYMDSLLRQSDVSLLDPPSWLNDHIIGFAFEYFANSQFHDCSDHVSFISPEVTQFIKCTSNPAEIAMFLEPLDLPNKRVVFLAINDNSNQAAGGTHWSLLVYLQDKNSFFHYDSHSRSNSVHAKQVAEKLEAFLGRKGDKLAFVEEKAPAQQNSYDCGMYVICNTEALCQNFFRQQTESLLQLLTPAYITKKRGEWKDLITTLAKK
SENP6 block: inhibitors of human SENP6 protease; hit rate 1.8% among 330,000; inhibition, % at 10 µM; Recombinant SENP6 catalytic domain, aminoluciferin luminescence; Q9GZR1;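 active means inhibition above about 50% at the single tested dose, limit read from the data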;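 further: plate controls were DMSO wells with enzyme for no effect and DMSO wells lacking enzyme for full effect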
EBI2 antag: EBI2 (human) antagonism; P32249; EBI2 beta-arrestin recruitment, luminescence, 7a,25-OHC stimulated; inhibition, % at 5 µM; hit rate 0.81% among 360,000; AID 651636; in the data active means inhibition above about 38%;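 further: enzyme fragment complementation signal reports receptor beta-arrestin coupling in cells; 0% = agonist plus DMSO wells and 100% = wells without agonist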
SENP8 block-2: blocks the human protease SENP8; purified SENP8, Z-RLRGG-aminoluciferin cleavage, luminescence; hit rate 1.2% among 330,000; AID 2540; inhibition, % at 10 µM; in the data active means inhibition above about 50%
AHR act: activators of human aryl hydrocarbon receptor; activation, % at 5 µM; AID 2796; hit rate 2.5% among 320,000; P35869; AHR-responsive luciferase reporter cells, luminescence; in the data active means activation above about 47%;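 further: 0% = vehicle wells and 100% = reference agonist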
SENP7 inh: inhibitors of human SENP7 protease; Q9BQF6; hit rate 1.5% among 330,000; recombinant SENP7, Z-RLRGG-aminoluciferin luminescence, 40 min; inhibition, % at 5 µM;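 active means inhibition above about 50% at the single test dose, limit read from the data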;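 further: plate controls were DMSO with enzyme for no effect and no enzyme buffer wells for full effect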
SENP8 confirm: confirmation of human SENP8 protease inhibitors; inhibition, % at 12.5 µM; hit rate 40% among 6,200; Recombinant SENP8, Z-RLRGG-aminoluciferin luminescence, 60 min; shares compounds with SENP7 inh; AID 488912;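 active means mean inhibition across replicates above about 50%, limit read from the data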
SENP6 confirm: human SENP6 inhibition, confirmed | shares compounds with SENP7 inh | recombinant SENP6, Z-RLRGG-aminoluciferin luminescence | inhibition, % at 12.5 µM | hit rate 58% among 6,200
SENP7 conf: confirmation of human SENP7 protease inhibitors. inhibition, % at 12.5 µM. AID 488917. hit rate 69% among 6,200. recombinant SENP7, Z-RLRGG-aminoluciferin luminescence, 40 min. shares compounds with SENP7 inh
Casp3 SENP sel: selectivity test for SENP inhibitors: human caspase-3 inhibition. shares compounds with SENP7 inh. inhibition, % at 12.5 µM. hit rate 60% among 6,200. AID 488918. purified caspase-3, Z-DEVD-aminoluciferin luminescence, 60 min;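 active means mean inhibition above about 50%, limit read from the data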;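 further: plate controls were enzyme with DMSO for no effect and wells without caspase-3 for full effect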
Target sequence (P42574 28-227 limits assumed): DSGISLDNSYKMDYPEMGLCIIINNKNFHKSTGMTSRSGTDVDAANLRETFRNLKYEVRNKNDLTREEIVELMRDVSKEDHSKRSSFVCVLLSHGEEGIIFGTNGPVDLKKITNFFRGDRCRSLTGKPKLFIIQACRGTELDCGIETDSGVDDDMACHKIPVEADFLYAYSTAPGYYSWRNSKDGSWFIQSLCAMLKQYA
SENP luc ctr: interferes with luciferase luminescence in SENP counter-screen; shares compounds with SENP7 inh; Pre-incubated SENP8/Z-RLRGG-aminoluciferin, luciferase luminescence interference; AID 488919; hit rate 39% among 6,200; inhibition, % at 12.5 µM;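 active means mean inhibition above about 50% when retested at one dose, limit read from the data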;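 further: plate controls were DMSO wells with completed reaction for no effect and substrate without enzyme for full effect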
Starred values were filed as active, the others as inactive; x = no result given.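 How the source made its calls, unless noted: active means mean inhibition above about 50% in the one-dose retest (limit read from the data); inactive means the rest.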

SMILES	SENP8 block-1	SENP6 block	EBI2 antag	SENP8 block-2	AHR act	SENP7 inh	SENP8 confirm	SENP6 confirm	SENP7 conf	Casp3 SENP sel	SENP luc ctr
Cc1ccc(C(=O)OCC(=O)NCc2cccc(Cl)c2)cc1S(=O)(=O)N1CCCCC1	17	-3	7	10	x	-4	x	x	x	x	x
Cc1nc2ccc(NC(=S)N3CCOCC3)cc2nc1C	-388	11	-5	-2	4	1	x	x	x	x	x
COc1cccc(-c2c(-c3ccccc3OC)ncn2Cc2cccc(-c3ccccc3)c2)c1	-13	x	15	x	x	x	x	x	x	x	x
COc1ccc2c(c1OC)C(=O)OC2Nc1nc(-c2cc3cc([N+](=O)[O-])ccc3oc2=O)cs1 (configuration not stated)	11	60*	-4	52*	-4	65*	-7	-9	2	22	5
Cn1cccc1C(=O)C(=O)Nc1cc(Cl)cc(Cl)c1	24	73*	6	67*	2	94*	35	53*	88*	58*	-1
CC1CCCCN1S(=O)(=O)c1ccc(C(=O)Nc2sccc2C(N)=O)cc1 (configuration not stated)	-30	83*	10	86*	3	79*	87*	88*	97*	74*	40
c1ccc(-c2cn3nc(-c4ccccc4)sc3n2)cc1	-34	-5	-10	85*	12	93*	-8	3	15	7	-1
CC(C)C[C@H]1CNC(=O)C(=O)N1C[C@@H]1CCCN1C[C@H](CC(C)C)N1C[C@H](Cc2ccc(O)cc2)N(CCc2ccccc2)C(=O)C1=O	8	x	-3	x	x	x	x	x	x	x	x
CCCNC(=S)NNC(=O)c1cc(-c2cccnc2)nc2ccccc12	-276	-7	10	-7	25	11	x	x	x	x	x
COc1ccc(OCc2nc3ccccc3[nH]2)cc1	13	72*	3	72*	6	29	39	76*	94*	90*	80*
Nc1ccc(N(CCO)CCO)cc1	65*	57*	-7	29	5	21	20	22	15	6	4
CC1=CC2=C(C=O)C(=O)C(C)(O)C(O)C2=CO1 (configuration not stated)	-110	x	2	x	x	x	x	x	x	x	x
CCc1cc(C(=O)Nc2ncccc2O)sc1C	1	66*	-4	40	78*	67*	52*	53*	86*	81*	63*
Cc1ccccc1C(=O)Nc1ccc(Cl)cn1	21	56*	-2	19	-4	51*	39	44	73*	74*	37
Cc1cc(C(=O)NCCC(c2ccccc2)c2ccccc2)c(C)o1	12	0	10	1	11	5	x	x	x	x	x
COc1ccc(-n2ncc3c(SCC(=O)N4CCN(c5ccccc5OC)CC4)ncnc32)cc1	11	32	18	69*	8	12	6	14	7	31	1
O=C1c2ccccc2C(=O)C1c1ccccn1	21	45	-7	18	-5	46	x	x	x	x	x
Cc1c(N=Cc2nc3ccccc3n2C)c(=O)n(-c2ccccc2)n1C	26	46	-2	51*	16	83*	58*	80*	99*	97*	12
COc1ccc2nc(NC(=O)c3cccnc3SC)sc2c1	-287	93*	4	71*	5	85*	78*	77*	93*	72*	46
CC(C)COP(=O)(CNC(=O)CN1C(=O)c2ccccc2S1(=O)=O)OCC(C)C	8	-4	-9	0	-2	-3	x	x	x	x	x
COc1cccc(C(=O)CC(=O)C(=O)Nc2cc(Cl)c(OC)cc2OC)c1	34	-10	5	4	0	7	x	x	x	x	x

From PubChem
